Reference: PubChem BioAssay (EPA / NIEHS)
Activity calls are given as the source filed them. The calls were made as follows: active = hit-call score of the fitted dose curve at least 0.9, where 1 is the maximum; inactive = score below 0.9.

Assay: ATG_NFI_CIS: Attagene CIS-FACTORIAL HepG2 Assay for human Nuclear Factor I (NFI) (AID 2282989)
Settings: HepG2 cis-regulatory reporter, NFI response element transcription; actives raise or lower the signal
Method: ATG_CIS is a cell-based, multiplexed-readout assay that uses HepG2, a human liver cell line, with measurements taken at 24 hours after chemical dosing in a 24-well plate.ATG_NFI_CIS is one of 52 assay component(s) measured or calculated from the ATG_CIS assay. It is designed to make measurements of mRNA induction, a form of inducible reporter, as detected with fluorescence intensity signals by Reverse transcription polymerase chain reaction (RT-PCR) and Capillary electrophoresis technology.Data from the assay component ATG_NFI_CIS was analyzed into 1 assay endpoint. This assay endpoint, ATG_NFI_CIS, was analyzed with bidirectional fitting relative to DMSO as the negative control and baseline of activity. Using a type of inducible reporter, measures of mRNA for gain or loss-of-signal activity can be used to understand the reporter gene at the transcription factor-level as they relate to the gene NFIA. Furthermore, this assay endpoint can be referred to as a primary readout, because this assay has produced multiple assay endpoints where this one serves a reporter gene function. To generalize the intended target to other relatable targets, this assay endpoint is annotated to the dna binding intended target family, where the subfamily is nuclear factor I.
Human liver HepG2 cells are transiently transfected with multiple reporter transcription units (MRTUs) in 6-well plates using FuGene 6 reagent (Roche; 3 ml FuGene/1 mg DNA). The MRTU constructs are regulated by a cis-regulating element (promoter). […] A major difference between the CIS and TRANS system is that in CIS activities of endogenous TFs are measured, whereas the TRANS assay evaluates changes in activities of exogenous, chimeric NR-Gal4 proteins. […] At the end of 24 hour incubation, total RNA was isolated using TriZol reagent (Invitrogen). The isolated RNA is then reverse-transcribed using oligo(dT) primer and Mo-MLV reverse transcriptase (Invitrogen) with DNAse I (Ambion) treatment for 30 min. The one-tenth of the produced cDNA was amplified by PCR using Taq DNA polymerase (Invitrogen) and two reporter sequence-specific primers. The PCR products were fluorescently labeled by primer extension with 6-arboxyfluorescein (6-FAM) 5'-labeled reporter sequence-specific primer (2 min at 95 C, 20 s at 68 C and 10 min at 72 C) and these products were digested with 5U of HpaI (New England Biolabs) for 2h at 37 C. The fragments were purified using Qiaquick PCR columns (Qiagen), analyzed on an ABI 3130xL genetic analyzer (Applied Biosystems) with peak positions identified by using a set of X-rhodamine (ROX)-labeled MapMarker1000 molecular weight standards (BioVentures). The raw capillary electrophoresis data was processed using Attagraph software (Attagene).

Row | Structure (SMILES) | outcome | AC50
1 | CC(=O)[O][Al][O]C(C)=O | inactive | –
2 | OC1OC[C@@H](O)[C@H](O)[C@H]1O (stereo not given in full) | inactive | –
3 | O=C(O)CCCCC1CCSS1 (stereo not given) | inactive | –
4 | C=C[Si](OCC)(OCC)OCC | inactive | –
5 | O=C(O)CN(CCN(CC(=O)O)CC(=O)O)CCN(CC(=O)O)CC(=O)O | inactive | –
6 | CCCCCC=CCC(=O)OC | inactive | –
7 | CC(=O)O[C@H](CC(=O)[O-])C[N+](C)(C)C | inactive | –
8 | NC(N)=NC(=O)c1nc(Cl)c(N)nc1N | inactive | –
9 | Cc1cccc(Nc2ccccc2C(=O)O)c1C | inactive | –
10 | O=P(c1ccccc1)(c1ccccc1)c1ccccc1 | inactive | –
11 | C=CCOC(=O)CCC1CCCCC1 | inactive | –
12 | C=C(C)C1CCC(C)CC1O (stereo not given) | inactive | –
13 | Clc1sc(Cl)c(Cl)c1Cl | inactive | –
14 | CC(C)=CCO | inactive | –
15 | c1cc(C(c2ccc(OCC3CO3)cc2)c2ccc(OCC3CO3)cc2)ccc1OCC1CO1 (stereo not given) | – | 10.1 µM (active)
16 | CCCC(=O)C(C)=O | inactive | –
17 | N#Cc1ccc(CC(=NNC(=O)Nc2ccc(OC(F)(F)F)cc2)c2cccc(C(F)(F)F)c2)cc1 | inactive | –
18 | CN(CCOc1ccc(CC2SC(=O)NC2=O)cc1)c1ccccn1 (stereo not given) | inactive | –
19 | CC(=O)Nc1ccccc1O | inactive | –
20 | Cc1cccc(C)c1C | inactive | –

Row | Structure (SMILES) | outcome | AC50
21 | NCCNCCN | inactive | –
22 | O=C1CCc2ccccc2O1 | inactive | –
23 | CC(C)Oc1ccccc1O | inactive | –
24 | COc1cc2ncnc(Nc3cccc(Cl)c3)c2cc1OC | inactive | –
25 | O=C(O)CCCCCCCCCCC(=O)O | inactive | –
26 | C=C[C@@H](C)CCC=C(C)C | inactive | –
27 | CO[Si](CCCn1c(=O)n(CCC[Si](OC)(OC)OC)c(=O)n(CCC[Si](OC)(OC)OC)c1=O)(OC)OC | inactive | –
28 | CCCCCC(CO)CCC (stereo not given) | inactive | –
29 | Cc1cc(C2(c3cc(C)c(O)cc3C)OS(=O)(=O)c3ccccc32)c(C)cc1O | inactive | –
30 | CCC(=O)OCc1ccccc1 | inactive | –
31 | O=C(O)Cc1cccc2ccccc12 | inactive | –
32 | C=CC(=O)OCC(O)COc1ccccc1 (stereo not given) | inactive | –
33 | COc1ccc(OC)c(OC)c1 | inactive | –
34 | COC(=O)OC | inactive | –
35 | Cc1ccc(C(=O)c2cc(O)c(O)c([N+](=O)[O-])c2)cc1 | inactive | –
36 | COCCCOc1ccnc(CS(=O)c2nc3ccccc3[nH]2)c1C (stereo not given) | inactive | –
37 | CCCOCC(C)O (stereo not given) | inactive | –
38 | CC(C)c1ccc(C(C)C)cc1 | inactive | –
39 | CC1(C)[C@@H]2CC[C@@]1(C)[C@H](O)C2 | inactive | –
40 | CCN(CC)CCOC(=O)c1ccc(N)cc1 | inactive | –
